# Screening data deposited in PubChem BioAssay by National Center for Advancing Translational Sciences (NCATS).
# D3 ag – activates the human D3 dopamine receptor. max activation, %. P35462. AID 652048. D3R DiscoveRx beta-arrestin cells, luminescence, 90 min. 410,000 compounds, 0.58% hits; in the data active = max activation above about 30%; also: 0% is about no effect
#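 Agonist-mode cell screen: cells plated at 1500/well and incubated overnight at 37 °C, then exposed to library compounds for 90 min at 37 °C. Detection reagent was added for 30–60 min at room temperature, and luminescence was read.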
# DT40 TDP1 no CPT – qHTS for Inhibitors of human tyrosyl-DNA phosphodiesterase 1 (TDP1): qHTS in cells in absence of CPT; DT40 Tdp1-/- hTDP1 cells, no CPT, ATP luminescence, 48 h; AID 686978, 2013; Potency, µM (doses to about 46.2 µM), inactives show at the highest dose activity change, negative = growth inhibition, actives largely listed as inhibitors; 420,000 compounds, 15% hits; also: potency is read from the fitted curve at half-maximal effect; % is scaled to controls: 0 for no effect and ±100 for the full control effect; nearly all actives have a fitted effect of over 55% in size
#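 Chicken DT40 Tdp1-/- cells stably complemented with human TDP1 were seeded at 400 cells/well with DMSO in place of 20 nM camptothecin. After compound pinning, cells grew at least 48 hr at 37 °C; viability read by CellTiter-Glo luminescence.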
# DT40 TDP1 CPT – growth inhibition of DT40 Tdp1-/-;hTDP1 cells with camptothecin (screen for TDP1 inhibitors); chicken DT40 Tdp1-/-;hTDP1 cells + 20 nM CPT, ATP luminescence, 48 h; Potency, µM (top dose mostly 46.2 µM), inactives show top-dose activity change, negative = growth inhibition, most hits filed as inhibitors; 420,000 compounds, 12% hits; AID 686979; also: potency is read from the fitted curve at half-maximal effect; % is scaled to controls: 0 for no effect and ±100 for the full control effect; nearly all actives have a fitted effect of over 55% in size
#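 Cell growth measured by CellTiter-Glo luminescence after a minimum 48 h, 37 C compound exposure with 20 nM CPT in Tdp1-knockout DT40 cells stably expressing hTDP1, seeded 400/well; qHTS titration format.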
# ClpP mod – qHTS Assay for Activators of ClpP; ATP-dependent Clp protease proteolytic subunit (Bacillus subtilis (strain 168)), P80244; purified B. subtilis ClpP, FRET peptide cleavage, 20 min; Potency, µM (doses to about 57.5 µM), for inactives: at the highest dose activity change, negative = active; 340,000 compounds, 1.9% hits; active = well fitted falling curve with a large enough effect; inconclusive = small, poorly fitted or top-dose-only effect; inactive = no such curve, though single readings can be large or run the other way; also: potency is read from the fitted curve at half-maximal effect; the source files actives as falling curves though it sought activators and does not explain the sign; nearly all actives have a fitted effect of over 65% in size
#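 ClpP 10 microg/mL final, pH 8 Tris/KCl buffer with BSA, glycerol, Tween-20; compound pinned in; FRET-FV substrate; RT 20 min; Ex320/Em430; ΔFRET vs ADEP 5.8 microM, DMSO, no enzyme.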
# D3 antag – D3 dopamine receptor (human) antagonism | P35462 | 360,000 compounds, 2.5% hits | max response, negative = inhibition, % | AID 652054 | D3R cells, DiscoveRx beta-arrestin luminescence, antagonist mode; hits give low values; in the data active = max response below about -50%; inconclusive = no clear call, values can overlap the other calls; also: % is scaled to controls: 0 for no effect and ±100 for the full control effect
#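 Cells expressing the human receptor were seeded at 1500 cells/well, incubated overnight at 37 degrees C in 5% CO2, then exposed to library compounds with dopamine controls for 90 minutes at 37 degrees C before luminescent detection.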
# IL1B secr inh – inhibitors of inflammasome signaling (IL-1 beta secretion) | THP-1 LPS/ATP IL-1B secretion, AlphaLISA, 16 h; hits give low values | activity change, % at 57.5 µM | 360,000 compounds, 4.7% hits | AID 743279; in the data active = activity change below about -50%; inconclusive = mostly about -30% to -49%; also: % is scaled to controls: 0 for no effect and ±100 for the full control effect
#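 THP-1 cells pretreated 1 hr with compounds (up to 57.5 uM final), then stimulated with LPS (250 ng/mL final) plus ATP (1.25 mM final); secreted IL-1B measured by AlphaLISA after 16 hr, decreased signal indicating inhibition.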
# * marks the source's active call; other numbers are inactive results; ? = inconclusive; · = not tested or not shown. This is a sample that favours compounds with a hit; in the whole collection about 21% have one here. Unless noted, calls follow the shape of the dose curve; as a rule, active = well fitted inhibition curve with a large enough effect; inconclusive = small, poorly fitted or top-dose-only effect; inactive = flat fitted curve, though single readings scatter.
SMILES,D3 ag,DT40 TDP1 no CPT,DT40 TDP1 CPT,ClpP mod,D3 antag,IL1B secr inh
Cc1ccc(NC(=O)C(c2ccccc2)N2CCN(CC(=O)NC3CC3)CC2)cc1Cl (configuration not stated),2,?,?,-1%,-1,-21
CC(C)N1CC(C(=O)Nc2ccc(Cl)c(Cl)c2)CC1=O (configuration not stated),72*,-4%,3%,·,-24,-21
COc1ccc(C(=O)Nc2ccc(S(=O)(=O)Nc3cc(C)nc(C)n3)cc2)c(OC)c1,-4,23µM*,21µM*,1%,-23,13
CCc1nnc(SCc2nc(-c3ccc(OC)cc3)oc2C)c2cc3sccc3n12,1,-14%,-22%,?,·,·
Cc1cccc(NC(=O)Nc2c(C)n(C)n(-c3ccccc3)c2=O)c1C,4,9%,-8%,0%,1,-16
CCC(=O)Nc1cccc(NC(=S)NC(=O)c2ccc(C)cc2)c1,-2,?,?,-2%,-13,0
CC(=NNC(=O)c1ccncc1)c1ccc2ccccc2c1O,4,4.6µM*,4.1µM*,3%,3,84
CCCCN1C2=NCCCN2c2ccccc21,-9,?,?,-1%,?,14
CC(C)Nc1nc2c(-c3cccc(Br)c3)nnn2c2ccccc12,-4,?,?,4%,·,·
COc1ccccc1CC(=O)N1CCN(S(=O)(=O)c2ccccc2F)CC1,-1,1%,-7%,1%,-6,1
CC(=O)c1ccc(N2CCN(C(=O)C3CCCN(c4ncnc5c4nc4n5CCCCC4)C3)CC2)cc1 (configuration not stated),4,15µM*,15µM*,-18%,26,0
CC(CCc1ccccc1)N1CCN(C)CC1 (configuration not stated),0,-23%,26%,-1%,?,2
CCc1ccc(NC(=O)c2sc(-n3nc(C)c(Cc4ccc(OC)cc4)c3C)nc2C)cc1,-7,-14%,-11%,-5%,·,·
O=C(Nc1ccc(N2CCOCC2)c(Cl)c1)c1c(F)c(F)c(F)c(F)c1F,3,16µM*,23µM*,0%,0,-12
Cc1ccc(C(=O)c2no[n+]([O-])c2C(=O)c2ccc(C)cc2)cc1,-2,5.8µM*,2.9µM*,·,-10,-91*
COc1ccc(OC)c(S(=O)(=O)N2CCC(C(=O)Nc3cccc(C)c3C)CC2)c1,0,-14%,-7%,2%,16,-21
NC(=O)CC[C@H](NC(=O)c1ccc(F)cc1)C(=O)OCC(=O)NCc1ccc2c(c1)OCO2,9,-2%,-6%,1%,12,9
Oc1ccccc1-c1cc(-c2ccc3c(c2)OCCO3)n[nH]1,1,?,?,-3%,17,-61*
C=CCNC(=O)c1n[nH]c2c1CC(C(C)(C)CC)CC2 (configuration not stated),8,?,?,-2%,13,-2
CCOC(=O)c1ccc(-c2c(-c3ccc(OC)cc3)oc(=O)c3cc(OC)c(OC)cc23)cc1F,0,10µM*,21µM*,?,-18,15
COc1ccc2c(c1)OC[C@H]1[C@H]2N2C(=O)CN(Cc3ccco3)C(=O)[C@@]2(C)[C@H]1c1ccccc1,-14,?,?,2%,-24,-21
O=C(NCc1ccc2c(c1)OCO2)c1ccc2c(c1)N(Cc1ccccc1F)C(=O)c1ccccc1S2=O (configuration not stated),5,21µM*,-34%,-3%,·,·
CN(C)c1ccc(C(CNC(=O)c2ccccc2Cl)N2CCc3ccccc32)cc1 (configuration not stated),-3,?,?,-3%,·,·
COC(=O)c1cnc(Oc2ccc(NC(=O)NC(=O)c3c(OC)cccc3OC)cc2)cc1C(F)(F)F,-11,1.3µM*,1.2µM*,4%,-30,47
COc1ccc(/C=C2\CN(Cc3ccccc3)C/C(=C\c3ccc(OC)cc3)C2=O)cc1,3,16µM*,10µM*,-1%,5,-29
SMILES,D3 ag,DT40 TDP1 no CPT,DT40 TDP1 CPT,ClpP mod,D3 antag,IL1B secr inh
COc1ccc(-c2nc(CCNC(=O)c3ccco3)cs2)cc1OC,4,21µM*,?,4%,27,-9
Cc1[nH]nc2c1C(c1ccc(F)cc1)C1=C(CC(C)(C)CC1=O)N2 (configuration not stated),2,1%,-2%,25µM*,-4,56
Fc1ccc(/C=N/N2CCN(Cc3ccccc3)CC2)cc1,-10,?,-26%,7%,-10,?
CCOc1cc(CNCCCN2CCOCC2)ccc1OCC(=O)Nc1cccc2ccccc12,-20,3.7µM*,23µM*,-5%,-14,-5
CCCCC/C=C/C1=CC(=O)C[C@H](c2ccc(OC)cc2)C1,2,-20%,-22%,-2%,-26,-10
COc1cc(OC)cc(C(=O)/C=C2\Sc3ccccc3N2C)c1,-2,0%,-2%,·,-19,-26
N#Cc1c(N(CC(=O)O)CC(=O)O)sc(C(=O)O)c1CC(=O)O,-2,-22%,-4%,·,·,·
CC1(C)C(=O)C2(CCCCC2)C(=O)OC1c1cccn1-c1ccc([N+](=O)[O-])cc1 (configuration not stated),2,?,?,32µM*,3,4
CCc1nc(C)c(C(=O)N2CCCC(C(=O)Nc3cccc(-c4cccc(C)c4)c3)C2)o1 (configuration not stated),-1,10µM*,13µM*,-5%,16,-82*
Cc1ccc(C(=O)Nc2nc(-c3cc(Cl)sc3Cl)cs2)cc1,10,?,-26%,254%,13,24
CCC(CC)COC(=O)C(C#N)c1nc2ccccc2nc1N1CCN(CC)CC1 (configuration not stated),-24,?,21µM*,-1%,?,-60*
O=C(O)CC(NC(=O)Cc1ccc(Cl)cc1)c1ccco1 (configuration not stated),-6,28%,5%,·,-17,-15
Cc1[nH]c2ccccc2c1C1(O)C(=O)N(Cc2ccc(Cl)cc2)c2ccccc21 (configuration not stated),-2,5.2µM*,5.8µM*,-1%,·,·
CC(NCC(O)COCCC12CC3CC(CC(C3)C1)C2)c1ccccc1 (configuration not stated),0,15µM*,6.5µM*,0%,4,-98*
Cc1cccc(C(=O)Nc2ccc3nc(SCC(=O)N4CCCC4)sc3c2)c1,5,16µM*,?,-9%,·,·
